Some test systems named below: HCT-15 colon; HT29 colon; SNB-75 CNS; SNB-19 CNS; U251 CNS; PC-3 prostate; SK-MEL-5 melanoma; UACC-62 melanoma; LOX IMVI melanoma; SK-MEL-28 melanoma; EKVX NSCLC; TK-10 renal; ACHN renal; CAKI-1 renal; A498 renal; CCRF-CEM leukemia; UO-31 renal; HL-60(TB) leukemia; SN12C renal.
Holding throughout (test): NCI-60 one-dose screen, 48 h (100 = growth as untreated, 0 = no growth, -100 = all killed)
What all share (conditions): 10 µM unless noted

This is part of a sample that, as a whole, favours compounds with a hit. Of some 83,000 tested, about 20% had one in any assay.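 Negative percent growth values reflect cell death: -40 means 40% of the cells present at the start died, and -100 means all died.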 A number with no mark means an inactive call. Active and inactive are the calls of the source. How the source made its calls: active means growth percent below 10; inactive means the rest.

The results in this text go back to PubChem BioAssay (NCI).

For `COC(=O)C1=CO[C@@H](C)[C@@H]2CN3CCc4c([nH]c5cc(OC)ccc45)[C@@H]3C[C@H]12`, the growth in the test on HCT-15 colon is 97.6%; with HT29 colon, 103%; in the test with SNB-75 CNS it was 76.9%; in the test with SNB-19 CNS, 95.2%; with U251 CNS, 103%; in the test on PC-3 prostate, 93.9%. For the same compound, the growth is 98.2% in the test with SK-MEL-5 melanoma; 78.3% in the test with UACC-62 melanoma; 94.6% with LOX IMVI melanoma; 114% in the test with SK-MEL-28 melanoma; 97.5% in the test with EKVX NSCLC; 101% in the test with TK-10 renal. Besides, the growth in the test with ACHN renal is 94.8%; in the test on CAKI-1 renal it was 89.8%; in the test with A498 renal, 68.6%; with CCRF-CEM leukemia, 106%.
Regarding `OCCN=Cc1c[nH]c2ccccc12`, the growth in the test on HCT-15 colon was 105%; in the test on HT29 colon, 102%; in the test with SNB-75 CNS, 75%; in the test on SNB-19 CNS it was 101%; in the test on U251 CNS, 103%; in the test with PC-3 prostate it was 90.5%. For the same compound, the growth in the test on SK-MEL-5 melanoma was 103%; in the test on UACC-62 melanoma it was 90.9%; in the test with LOX IMVI melanoma, 95.2%; in the test with SK-MEL-28 melanoma it was 111%; with EKVX NSCLC it was 93.8%; with UO-31 renal it was 75.7%. The growth is 122% in the test with TK-10 renal; 94.3% in the test on ACHN renal; 80.4% in the test on CAKI-1 renal; 107% in the test on A498 renal; 101% with HL-60(TB) leukemia; 114% with CCRF-CEM leukemia.
Regarding `COc1ccc(C(C#N)C(C)=O)cc1` (centres undefined), the growth in the test with HCT-15 colon is 95%; in the test on HT29 colon, 88.7%; in the test with SNB-75 CNS it was 82.1%; in the test with SNB-19 CNS, 105%; in the test with U251 CNS it was 106%; in the test on PC-3 prostate, 103%. For the same compound, the growth in the test with SK-MEL-5 melanoma is 102%; with UACC-62 melanoma it was 97.6%; with LOX IMVI melanoma, 98.1%; with SK-MEL-28 melanoma it was 115%; with EKVX NSCLC, 108%; in the test with SN12C renal it was 102%. For the same compound, the growth in the test with UO-31 renal was 90.4%; in the test with TK-10 renal, 96.8%; in the test with ACHN renal, 99.8%; in the test with CAKI-1 renal it was 95.3%; in the test with HL-60(TB) leukemia, 110%; with CCRF-CEM leukemia, 98.6%.
Take `C[C@]12CCc3nc(-c4ccc(O)c(O)c4)sc3C1=CC[C@@H]1[C@@H]2CC[C@]2(C)C(=O)CC[C@@H]12`: the growth with HCT-15 colon was 26%; with HT29 colon, 77.7%; in the test on SNB-75 CNS it was 92.3%; in the test on SNB-19 CNS, 75%; in the test on U251 CNS it was 40.5%; in the test on PC-3 prostate, 34.3%. In addition, the growth with SK-MEL-5 melanoma is 78.5%; in the test with UACC-62 melanoma, 91.5%; with LOX IMVI melanoma, 89.1%; in the test on SK-MEL-28 melanoma, 84.6%; in the test with EKVX NSCLC, 95.7%; in the test on UO-31 renal, 43%. For the same compound, the growth in the test with TK-10 renal was 53.6%; in the test on ACHN renal, 51.3%; in the test with CAKI-1 renal it was 39.7%; in the test with A498 renal, 113%; in the test with HL-60(TB) leukemia, 51.4%; in the test with CCRF-CEM leukemia, 47.5%.
For `O=C1C=C(N2CC2)c2ccccc2C1=O`, the growth was 79.6% with HCT-15 colon; 73.4% in the test with HT29 colon; 90.2% in the test on SNB-75 CNS; 82.7% with SNB-19 CNS; 65.3% with U251 CNS; 44.3% in the test on PC-3 prostate. The growth is 59.7% with SK-MEL-5 melanoma; 97.8% with UACC-62 melanoma; 39% in the test on LOX IMVI melanoma; 111% with SK-MEL-28 melanoma; 114% with EKVX NSCLC; 51.2% with SN12C renal. Also, the growth is 53.9% in the test on UO-31 renal; 118% in the test with TK-10 renal; 21% with ACHN renal; 32.3% with CAKI-1 renal; 102% in the test with A498 renal; 8.35% (active) with HL-60(TB) leukemia. Also, the growth with CCRF-CEM leukemia is -11.5% (active).
In the case of `O=C(Cc1ccccc1)c1ccccc1`, the growth with HCT-15 colon was 102%; in the test on HT29 colon it was 106%; with SNB-75 CNS, 86.8%; in the test with SNB-19 CNS, 109%; in the test on U251 CNS it was 94.5%; in the test with PC-3 prostate it was 98.2%. The growth was 99.6% in the test with SK-MEL-5 melanoma; 111% with UACC-62 melanoma; 106% with LOX IMVI melanoma; 113% in the test with SK-MEL-28 melanoma; 103% in the test with EKVX NSCLC; 90.2% in the test on UO-31 renal. Also, the growth was 95.5% in the test with TK-10 renal; 107% in the test on ACHN renal; 101% in the test with CAKI-1 renal; 63.6% with A498 renal; 103% with HL-60(TB) leukemia; 7.63% (active) in the test with CCRF-CEM leukemia.
Regarding `O=C(O)CNCP(=O)(O)O`, the growth with HCT-15 colon is 123%; in the test on HT29 colon, 98.6%; with SNB-75 CNS, 96.5%; with SNB-19 CNS, 123%; in the test with U251 CNS, 98.3%; in the test with PC-3 prostate, 106%. For the same compound, the growth was 111% in the test with SK-MEL-5 melanoma; 105% in the test on UACC-62 melanoma; 95.7% with LOX IMVI melanoma; 120% with SK-MEL-28 melanoma; 106% with EKVX NSCLC; 101% in the test on SN12C renal. Moreover, the growth is 108% in the test with TK-10 renal; 123% in the test with ACHN renal; 100% in the test with CAKI-1 renal; 117% in the test on A498 renal; 95.8% in the test on HL-60(TB) leukemia; 90.9% in the test on CCRF-CEM leukemia.
In the case of `CC1(C)C=Cc2c(ccc3c2[N+]([O-])=C2C3=C[C@@]34NC(=O)[C@]5(CCCN5C3=O)C[C@@H]4C2(C)C)O1`, the growth in the test with HCT-15 colon is 46.8%; with HT29 colon, 24.6%; in the test on SNB-75 CNS, 62.1%; with SNB-19 CNS, 50.7%; in the test on U251 CNS, 35.3%; in the test on PC-3 prostate, 45.5%. Moreover, the growth in the test on SK-MEL-5 melanoma was 19.2%; with UACC-62 melanoma, 64.6%; in the test with LOX IMVI melanoma it was 27.6%; with SK-MEL-28 melanoma, 71.1%; in the test with EKVX NSCLC it was 34.3%; in the test on SN12C renal, 30.7%. For the same compound, the growth in the test on UO-31 renal was 73.5%; with TK-10 renal, 83.1%; in the test with ACHN renal it was 39.7%; with CAKI-1 renal, 27%; in the test on A498 renal it was 69%; in the test on HL-60(TB) leukemia, 33.6%. Moreover, in the test on CCRF-CEM leukemia, the growth is 14.2%.
